As a reminder, the AC50 is the concentration at which the activity in the assay is half-maximal.

Values without a mark were called inactive. For some of these results: Results with a measured potency or affinity are listed apart. Active and inactive are the calls of the source. How the calls were made is not given here.

efficacy, AC50 and outcome data for 13 molecules are collected here from PubChem BioAssay (NCATS).

The conditions of assay [1]: Ebola virus entry assay, green fluorescence channel.
The conditions of assay [2]: Ebola virus entry assay, blue channel fluorescence.
For assay [3] the following is noted: Ebola virus entry assay, ratio channel.
For assay [4] the following is noted: Ebola virus entry assay, reporter ratio channel; Channel type: primary.
Wherever efficacy is given: 0% is about no effect.

As for `CN(C)c1ccc(C(=C2C=CC(=[N+](C)C)C=C2)c2ccc(N(C)C)cc2)cc1`, in assay [1], the efficacy is -158%. Further, the AC50 in assay [2] is 5.01 µM (active); in assay [3], 3.55 µM (active); in assay [4], 3.55 µM (active).
As for `CN1CCCN=C1COC(=O)C(O)(c1ccccc1)C1CCCCC1` (configuration not stated), the efficacy in assay [1] was 75.7%. Further, the AC50 in assay [2], in assay [3] and in assay [4] was 12.6 µM (active) each time.
Turning to `Nc1c2ccccc2nc2ccccc12`, the efficacy in assay [1] is 59%. The call in assay [2], in assay [3] and in assay [4] was inactive.
With `CCCCCN=C(N)N/N=C/c1c[nH]c2ccc(OC)cc12`, the efficacy in assay [1] is -150%. In addition, the values for the AC50 in assay [2], in assay [3] and in assay [4] were 3.98 µM (active), 3.16 µM (active) and 3.16 µM (active), respectively.
Consider `Cc1nc2n(c(=O)c1CCN1CCC(C(=O)c3ccc(F)cc3)CC1)CCS2`, for which the efficacy in assay [1] was 91.8%. Further, the molecule was called inactive in assay [2], in assay [3] and in assay [4].
Consider `CCCCCCCCCCCCCCCCCCNC(=O)OC1CCN(C(=O)OC[C@H](COC(=O)N(Cc2cccc[n+]2CC)C(=O)c2ccccc2OC)OC)CC1`, for which the efficacy in assay [1] is -117%. For the same molecule, in assay [2], the AC50 is 39.8 µM (active). For the same molecule, the outcome in assay [3] and in assay [4] was inactive.
Regarding `CCC(C(=O)OCCN1CCOC(c2ccccc2)C1C)c1ccccc1` (configuration not stated), the efficacy in assay [1] was 88.5%. The results for the AC50 in assay [2], in assay [3] and in assay [4] were 22.4 µM (active), 28.2 µM (active) and 28.2 µM (active), respectively.
`CN(C)CCOC1=Cc2ccccc2Sc2ccc(Cl)cc21`: in assay [1], the efficacy was 46.9%. Also, the figures for the AC50 in assay [2], in assay [3] and in assay [4] were 15.8 µM (active), 12.6 µM (active) and 12.6 µM (active), respectively.
For `O=C(c1ccc(F)cc1)C1CCN(CCn2c(=S)[nH]c3ccccc3c2=O)CC1`, the efficacy in assay [1] was 48.9%. The figures for the AC50 in assay [2], in assay [3] and in assay [4] were 35.5 µM (active), 17.8 µM (active) and 17.8 µM (active), respectively.
`CC(C(O)c1ccc(O)cc1)N1CCC(Cc2ccccc2)CC1` (configuration not stated): the efficacy in assay [1] is 92.8%. Besides, the AC50 in assay [2] was 17.8 µM (active); in assay [3] it was 28.2 µM (active); in assay [4], 28.2 µM (active).
Turning to `CCCCOc1ccc(C(=O)CCN2CCCCC2)cc1`, the efficacy in assay [1] is 94.7%. Further, the figures for the AC50 in assay [2], in assay [3] and in assay [4] were 25.1 µM (active), 31.6 µM (active) and 31.6 µM (active), respectively.
Take `C[C@@H]1O[C@@H](O[C@@H]2C=C3CC[C@@H]4[C@H](CC[C@]5(C)[C@@H](c6ccc(=O)oc6)CC[C@]45O)[C@@]3(C)CC2)[C@H](O)[C@H](O)[C@H]1O`: the efficacy in assay [1] is 35.7%. The AC50 is 8.91 µM (active) in assay [2], 7.94 µM (active) in assay [3] and 7.94 µM (active) in assay [4].
Take `C[C@]12Cc3nonc3C[C@@H]1CC[C@@H]1[C@@H]2CC[C@@]2(C)[C@H]1CC[C@]2(C)O`: the efficacy in assay [1] was 48.4%. In addition, the figures for the AC50 in assay [2], in assay [3] and in assay [4] were 15.8 µM (active), 17.8 µM (active) and 17.8 µM (active), respectively.
